Bioassay records: PubChem, Broad Institute
Sampled rows, rich in hits. Any-hit rate of the full collection: about 0.86%.
A1 inh – A1 inhibition | MEF A1-2A-BIM cells, caspase-Glo luminescence, 3 h; percent of clofoctol signal, DMSO as zero | caspase activation, % (test concentration not listed) | hit rate 0.51% among 21,000 | AID 2241;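 active = most replicate scores above 10, or exactly half above 10 with mean activity above 10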;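 also: effector caspase 3 and 7 activity cleaving a DEVD luciferin substrate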
BJeLR viability – compounds reducing viability of BJeLR cells | AID 2275 | BJeLR fibroblasts viability, CellTiterGlo ATP luminescence, 48 h; HRASV12, hTERT and SV40 LT/ST transformed | hit rate 0.64% among 30,000 | viability loss activity score, % (no concentration beside the values); in the data active = viability loss activity score above about 50%;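 also: higher score means fewer live cells and less ATP luminescence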
* hit, by the source's call; . = no result given.

SMILES	A1 inh	BJeLR viability
CCC1CCCCN1C(=O)CSc1nnc(C)n2c1cc1sccc12 (stereo not given)	1	-3
CC(CNC(=O)c1nnc(Cc2ccc(Cl)cc2)o1)c1ccccc1 (stereo not given)	.	2
Cc1[nH]c(=S)[nH]c1C12CC3CC(CC(C3)C1)C2	2	-6
CCc1cc(C)cc(OCCn2cc(C=C3C(=O)NC(=O)NC3=O)c3ccccc32)c1	39*	1
COC(=O)c1ccc(Nc2cc(C)nc3ccccc23)cc1	-1	62*
Cc1cc2c(cc1C)C(=O)C(c1ccccc1)=C(NCc1ccccc1)C2=O	0	-1
CC(C)C[C@@H](NC(=O)OCC1c2ccccc2-c2ccccc21)C(=O)O	0	6
CC(=O)OC[C@]12[C@H](OC(C)=O)[C@H](OC(=O)c3ccccc3)[C@@H]3[C@@H](OC(C)=O)[C@]1(OC3(C)C)[C@H](C)C[C@H](OC(C)=O)[C@@H]2OC(C)=O	0	-15
CCOC(=O)N1CCN(C(=O)CCn2c(=S)[nH]c3cc4c(cc3c2=O)OCO4)CC1	0	6
Cc1cc(C)nc(NC(N)=NCc2ccccc2Cl)n1	-1	77*
CCCC(=O)N1CCc2cc(OC)c(OC)cc2C1COc1ccc(OC)cc1 (stereo not given)	0	3
COc1cc(Nc2nc(SCC(=O)c3ccc(O)c(O)c3)nc3ccccc23)cc(OC)c1	0	5
COC(=O)C1=C(O)/C(=C/c2ccc(O)cc2)SC1=Nc1ccccc1	3	-4
O=c1cc(N2CCOCC2)oc2c1ccc1ccccc12	2	4
O=C(NCc1ccccc1)C1CC1	0	-1
CCc1c(C)c(C#N)c2nc3ccccc3n2c1NCCC(C)C	0	-3
O=C(/C=c1\[nH]/c(=C/c2ccc(F)cc2)c(=O)[nH]c1=O)c1ccccc1	12*	70*
C/C=C(/C)C(=O)O[C@H]1C=C(CO)C(=O)[C@H](OC(=O)/C(C)=C/CO)[C@H]1C(C)C	3	81*
NS(=O)(=O)c1ccc(CCNC(=O)c2cccn3c(=O)c4cc5ccccc5cc4nc23)cc1	13*	10
COc1ccccc1C1CC(=O)NC(C)=C1C(=O)OC1CCCC1 (stereo not given)	.	0
C[C@@H]1O[C@@H](O[C@H]2[C@H](O)[C@@H](O)[C@H](OC[C@H]3O[C@@H](OC(=O)[C@]45CCC(C)(C)CC4C4=CCC6[C@@]7(C)CC[C@H](O)C(C)(C)C7CC[C@@]6(C)[C@]4(C)CC5)[C@H](O)[C@@H](O)[C@@H]3O)O[C@@H]2CO)[C@H](O)[C@H](O)[C@H]1O (stereo not given in full)	1	125*
Oc1ccc2ccccc2c1C=NCc1cccnc1	1	-10
CC(=O)Nc1ccc(OCC(O)CNC(C)C)cc1 (stereo not given)	0	4
CC(C)n1c(/C=C/[C@H](O)C[C@H](O)CC(=O)O)c(-c2ccc(F)cc2)c2ccccc21	2	56*
CC1CC(=O)C2C(O)(C1)CC(O)C13OC21C(=O)c1cccc(O)c1C3O (stereo not given)	0	-1
CCOc1ccc2nc(N3CCCCC3)sc2c1	.	14
COc1ccc2[nH]c3c(=O)n(CC(=O)N4CCN(c5ccc(F)cc5)CC4)c(=S)[nH]c3c2c1	4	-2
O=C1NCC(O)=C1C=Nc1ccc(C2CCCCC2)cc1	.	4
COc1ccc(C(c2ccc3cccnc3c2O)N2CCOCC2)cc1 (stereo not given)	43*	30
